From PubChem BioAssay AID1628 (Sanford-Burnham Center for Chemical Genomics, 2009)
The campaign covered roughly 190,000 compounds. About 930 (0.49%) were called active.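 How the source made its calls: active means z-score of insulin promoter reporter brightness in nuclei below -3 at 5 µM, with at least 500 cells counted; inconclusive means wells with under 500 cells, flagged as toxic or sparse; inactive means the rest.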 The list shows a part of the results. Potency and affinity values are given separately.

Assay: decrease of insulin promoter-GFP reporter – imaging, high-content screening, mouse beta cells (AID 1628)
Details: MIN6 insulin promoter GFP reporter, at 5 µM, stronger effect = lower value

z-score, inactive:
N#C/C(=C\c1ccc(N2CCCCC2)o1)C(N)=O 7.37
O=C(NCC1CCCO1)C1CCN(S(=O)(=O)N2CCCC2)CC1 (stereo unspecified) 3.58
C=C(C)c1cccc(C(C)(C)NC(=O)NCC2COCCO2)c1 (stereo unspecified) 0.86
CC(O)c1nc2ccccc2n1CCOc1ccccc1 (stereo unspecified) 1.64
O=S(=O)(NCc1csc(-c2ccccc2)n1)c1ccc(Cl)s1 0.86
COc1ccc2nc(SCC(C)=O)c(C#N)cc2c1 8.23
O=C(NCc1ccc(F)cc1)C1CCCN(S(=O)(=O)c2cccnc2)C1 (stereo unspecified) 3.46
Cc1ccc(NS(=O)(=O)c2ccc(CCC(=O)O)cc2)cc1 1.37
Cc1oc2ncnc(N)c2c1C 0.96
O=S(=O)(Nc1cc2nc3ccccc3nc2n1Cc1ccccc1)c1ccc(Cl)cc1 15.3
CC(C)(C)c1ccc(OCC(=O)Nc2ccc3c4c(cccc24)C(=O)NC3=O)cc1 5.3
CN(C)CCCN(C(=O)COc1ccc(Cl)cc1)c1nc2ccc(F)cc2s1 1.61
O=Nc1c(O)n(Cc2ccc(Cl)cc2)c2ccccc12 3.05
Cc1ccc(N=C2NC(=O)/C(=C/c3cn(C)c4ccccc34)S2)cc1C 3.02
COc1cc(OC)c2c(-c3ccccc3)cc(=O)oc2c1 -1.04
COCCNC(=O)c1onc(CSc2cccc(C)c2)c1C(=O)O 3.82
COc1ccc(N(CC(=O)Nc2cc(OC)ccc2OC)S(C)(=O)=O)cc1 0.8

z-score, active:
N#Cc1ccsc1NC(=O)COC(=O)c1ccc2ccccc2c1 -6.27
CN1CCN(C(=O)/C(=C\c2cccs2)NC(=O)c2ccco2)CC1 -6.33
c1ccc(CN2CCN(c3nc(NCc4ccco4)c4ccccc4n3)CC2)cc1 -3.17
COC(=O)c1[nH]c2ccc(C)cc2c1NC(=O)CCN1CCN(Cc2ccc3c(c2)OCO3)CC1 -3.87
NS(=O)(=O)c1ccc(NC(=S)NCc2ccccc2)cc1 -4.47
Cc1ccccc1N=Nc1c(C)[nH]n(C(N)=S)c1=O -9.54
CCOC(=O)C(C)c1nn(C)c(=O)c2ccccc12 (stereo unspecified) -3.52
NC(=O)CCN1CCN(CCOC2Cc3cc(Cl)ccc3Sc3ccccc32)CC1 (stereo unspecified) -4.24
CCN1CCN(c2cc(C)c3cc(NC(=O)Cc4ccccc4OC)ccc3n2)CC1 -4.89
